Here are results for eight compounds from PubChem BioAssay (NCI).

Molecules are shown by their SMILES. This is part of a sample that, as a whole, favours compounds with a hit. Of some 83,000 tested, about 20% had one in any assay.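 In brief: 96-well plates, 48 h treatment, single concentration, percent growth endpoint.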 Values without a mark were called inactive. Activity calls are given as the source filed them. Rule for the calls: active = growth percent below 10; inactive = the rest.

Common to all, as to assay: NCI-60 one-dose screen, 48 h (100 = growth as untreated, 0 = no growth, -100 = all killed)
In one assay the test system is EKVX NSCLC. Conditions: 10 µM unless noted.
In a further assay the test system is SN12C renal. Conditions: 10 µM unless noted.
A further assay relates to UO-31 renal. Conditions: 10 µM unless noted.
A further assay deals with TK-10 renal. The note with it: 10 µM unless noted.
For a further assay, the system named is ACHN renal. The note with it: 10 µM unless noted.
In a further assay the test system is CAKI-1 renal. The note with it: 10 µM.
A further assay relates to CCRF-CEM leukemia. The note with it: 10 µM unless noted.
The next assay relates to MOLT-4 leukemia. Conditions: 10 µM unless noted.
In the next assay the test system is SR leukemia. The note with it: 10 µM unless noted.
In a further assay the test system is RPMI-8226 leukemia. Conditions: 10 µM unless noted.
Another assay relates to OVCAR-8 ovarian. The note with it: 10 µM unless noted.
For another assay, the system named is OVCAR-5 ovarian. Conditions: 10 µM unless noted.
Another assay concerns OVCAR-4 ovarian. Conditions: 10 µM unless noted.
The next assay concerns SK-OV-3 ovarian. The note with it: 10 µM unless noted.
The test system of another assay is IGROV1 ovarian. The note with it: 10 µM unless noted.
The subject of another assay is NCI/ADR-RES ovarian. Conditions: 10 µM unless noted.
The test system of another assay is HS 578T breast. The note with it: 10 µM unless noted.
In a further assay the test system is A498 renal. Conditions: 10 µM unless noted.

On to `C(=C(\C1=NCCN1)n1cnc2ccccc21)/c1cccc2ccccc12`, for which the growth is 87.2% in the assay on EKVX NSCLC; 85.4% in the assay on SN12C renal; 62.2% with UO-31 renal; 90.9% in the assay with TK-10 renal; 87.2% in the assay with ACHN renal; 68.7% with CAKI-1 renal. Also, the growth with CCRF-CEM leukemia is 91.1%; with MOLT-4 leukemia, 93.2%; with SR leukemia it was 84.7%; with RPMI-8226 leukemia, 87.2%; in the assay with OVCAR-8 ovarian it was 95.8%; in the assay with OVCAR-5 ovarian it was 81.4%. Also, the growth in the assay on OVCAR-4 ovarian is 93.3%; in the assay with SK-OV-3 ovarian, 89%; in the assay on IGROV1 ovarian, 89.7%; in the assay with NCI/ADR-RES ovarian, 96.8%.

With `Nc1nc(-c2cccc([N+](=O)[O-])c2)c(N=Nc2ccccc2Cl)s1`, the growth is 79.6% in the assay with EKVX NSCLC; 73.7% in the assay with SN12C renal; 63.8% with UO-31 renal; 85.7% with TK-10 renal; 63.2% in the assay with ACHN renal; 28.8% with CAKI-1 renal. For the same compound, the growth was 66.8% in the assay on CCRF-CEM leukemia; 68.7% in the assay with MOLT-4 leukemia; 59.1% in the assay on SR leukemia; 68.5% with RPMI-8226 leukemia; 56.8% in the assay on OVCAR-8 ovarian; 93.7% in the assay with OVCAR-5 ovarian. The growth is 63.1% in the assay on OVCAR-4 ovarian; 99.5% in the assay on SK-OV-3 ovarian; 74.8% in the assay with IGROV1 ovarian; 56.8% with HS 578T breast; 59.9% in the assay with NCI/ADR-RES ovarian.

Consider `CN1CCN(Cc2ccc(NC(=O)c3cncc(C#Cc4cnc5ccc(NC6CCOCC6)nn45)c3)cc2C(F)(F)F)CC1`, for which the growth with EKVX NSCLC was -4.66% (active); in the assay with SN12C renal, 1.01% (active); in the assay on UO-31 renal, -43.7% (active); in the assay on TK-10 renal it was -11.7% (active); in the assay with ACHN renal, -95.5% (active); in the assay on CAKI-1 renal, -46.9% (active). The growth in the assay with CCRF-CEM leukemia was 3.15% (active); with MOLT-4 leukemia it was 5.18% (active); in the assay with SR leukemia, -37.8% (active); in the assay with RPMI-8226 leukemia it was -34.1% (active); in the assay on OVCAR-8 ovarian, -52.4% (active); in the assay on OVCAR-5 ovarian, 0.169% (active). For the same compound, the growth is -29.1% (active) with OVCAR-4 ovarian; -22.9% (active) in the assay on SK-OV-3 ovarian; -21% (active) in the assay with IGROV1 ovarian; -26% (active) with HS 578T breast; 7.41% (active) with NCI/ADR-RES ovarian.

Consider `CC1CCc2c(sc3nc(SCC(=O)N/N=C/c4ccc(Cl)cc4)n(-c4ccccc4)c(=O)c23)C1` (configuration not stated), for which the growth is 103% in the assay with EKVX NSCLC; 95.6% with SN12C renal; 94.2% with UO-31 renal; 114% in the assay with TK-10 renal; 81.1% in the assay with ACHN renal; 75.1% with CAKI-1 renal. Besides, the growth in the assay on CCRF-CEM leukemia is 109%; in the assay with MOLT-4 leukemia, 110%; with SR leukemia, 96%; in the assay with RPMI-8226 leukemia, 101%; in the assay on OVCAR-8 ovarian, 96.7%; with OVCAR-5 ovarian, 99.4%. Also, the growth in the assay on OVCAR-4 ovarian is 99.4%; with SK-OV-3 ovarian, 97.9%; with IGROV1 ovarian, 100%; in the assay on HS 578T breast it was 82.2%; in the assay on NCI/ADR-RES ovarian it was 97.2%.

With `CS(=O)(=O)c1ccc2c(c1)c1c(n2C(=O)c2ccc(Cl)cc2)CCCC1`, the growth in the assay on EKVX NSCLC is 59.7%; in the assay on SN12C renal it was 41.2%; in the assay with UO-31 renal it was 40.3%; in the assay with ACHN renal, 43.6%; in the assay on CAKI-1 renal it was 37.1%; in the assay on A498 renal, 38.2%. The growth in the assay with CCRF-CEM leukemia is 25.4%; with RPMI-8226 leukemia, 15.4%; with OVCAR-8 ovarian, 35.3%; with OVCAR-5 ovarian, 50.3%; in the assay on OVCAR-4 ovarian it was 66.4%; with SK-OV-3 ovarian, 90.3%. Moreover, the growth in the assay on IGROV1 ovarian was 46.2%; with HS 578T breast it was -0.806% (active); with NCI/ADR-RES ovarian, 25.7%.

Regarding `CCN1CCN(c2cc(C(=O)Nc3nc4ccc(Oc5ccnc(C(=O)NC)c5)cc4s3)cc(C(F)(F)F)c2)CC1`, the growth is 92.5% in the assay on EKVX NSCLC; 75.2% in the assay on SN12C renal; -63.3% (active) in the assay with UO-31 renal; 100% with TK-10 renal; 66% in the assay with ACHN renal; 84.5% in the assay with CAKI-1 renal. Further, the growth in the assay with CCRF-CEM leukemia was 65%; in the assay on MOLT-4 leukemia, 52.3%; in the assay with SR leukemia, -3.58% (active); with RPMI-8226 leukemia, 33%; in the assay with OVCAR-8 ovarian, 92.4%; in the assay with OVCAR-5 ovarian it was 101%. Besides, the growth with OVCAR-4 ovarian was 67.9%; with SK-OV-3 ovarian, 109%; in the assay on IGROV1 ovarian, 95.8%; in the assay on HS 578T breast, 93.1%; with NCI/ADR-RES ovarian, 99.6%.

On to `CCc1ccc(NC(=O)N[C@@H](Cc2cccc(F)c2)C(=O)N[C@@H]2C(=O)N3CCC[C@H]3C(=O)N3CCCC[C@H]3C(=O)N[C@@H](C)C(=O)N3C[C@H](C)C[C@H]3C(=O)O[C@H]2C)c(F)c1`, for which the growth with EKVX NSCLC was 31.1%; in the assay on SN12C renal, 21%; in the assay with UO-31 renal it was 26.3%; in the assay on TK-10 renal it was 50.3%; in the assay with ACHN renal it was 27.4%; with CAKI-1 renal, 17.8%. Besides, the growth was 33.9% in the assay on CCRF-CEM leukemia; 32% with MOLT-4 leukemia; 21.2% with SR leukemia; 12.3% with RPMI-8226 leukemia; 23.1% with OVCAR-8 ovarian; 23.9% in the assay with OVCAR-5 ovarian. The growth with OVCAR-4 ovarian is 23.9%; in the assay on SK-OV-3 ovarian it was 24.9%; in the assay with IGROV1 ovarian, 35.9%; in the assay on HS 578T breast, 26.3%; with NCI/ADR-RES ovarian it was 18.4%.

For `C/C(=N\NC(=O)CSc1nc2sc3c(c2c(=O)n1-c1ccccc1)CCC(C)C3)c1ccc(Cl)cc1` (configuration not stated), the growth was 31.5% with EKVX NSCLC; 29.2% with SN12C renal; 17% in the assay on UO-31 renal; 32.8% with TK-10 renal; 13.4% in the assay with ACHN renal; 12.8% in the assay with CAKI-1 renal. Besides, the growth is 12.6% with CCRF-CEM leukemia; 14% in the assay on MOLT-4 leukemia; 6.22% (active) in the assay on SR leukemia; 24.9% with RPMI-8226 leukemia; 18.8% in the assay on OVCAR-8 ovarian; 50% in the assay with OVCAR-5 ovarian. The growth in the assay on OVCAR-4 ovarian is 29.3%; in the assay on SK-OV-3 ovarian it was 57.4%; in the assay with IGROV1 ovarian it was 19.2%; with NCI/ADR-RES ovarian, 12.4%.
